# Reference: PubChem BioAssay AID652257 (The Scripps Research Institute Molecular Screening Center, 2013)
# Where “and” joins values, the source holds several entries; their conditions need not be identical. Identical values can stand only once. Hit rate of the full screen: of about 370,000 compounds, about 4,800 (1.3%) were called active.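 Rule for the calls: active = inhibition above about 21% made by adding two undisclosed values (limit read from the data); inactive = the rest.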 The entries come from a sample that favours actives as a whole.
# Target: Protein arginine N-methyltransferase 1 (Homo sapiens) (UniProt Q99873)
# Assay: PRMT1 methyltransferase inhibitors, primary screen, biochemical, fluorescence polarization (AID 652257)
# Conditions: recombinant PRMT1, activity-based probe fluorescence polarization; at 2.79 µM; stronger effect = higher value
# Sequence of Protein arginine N-methyltransferase 1 (Homo sapiens) (Q99873 whole entry, looked up): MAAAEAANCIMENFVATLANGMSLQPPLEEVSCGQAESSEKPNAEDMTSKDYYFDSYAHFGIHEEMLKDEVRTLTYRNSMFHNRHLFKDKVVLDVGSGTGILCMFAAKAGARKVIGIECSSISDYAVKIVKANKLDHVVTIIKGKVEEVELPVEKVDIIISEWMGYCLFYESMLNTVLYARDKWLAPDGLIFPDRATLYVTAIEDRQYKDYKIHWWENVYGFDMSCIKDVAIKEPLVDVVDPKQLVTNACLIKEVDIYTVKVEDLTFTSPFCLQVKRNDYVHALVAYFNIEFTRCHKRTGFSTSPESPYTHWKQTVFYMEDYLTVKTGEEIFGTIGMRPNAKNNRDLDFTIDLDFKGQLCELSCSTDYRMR
row,Structure (SMILES),inhibition
1,Cc1ccc(C(=O)OCC(=O)NC2CCCCCCC2)cc1C,-2.13% (inactive)
2,COc1ccccc1C(=O)CSc1nnc(-c2ccccn2)n1-c1ccccc1,-1.16% (inactive)
3,Cc1ccc(/C=C/C(=O)Nc2cc(S(=O)(=O)N3CCCCCC3)ccc2OCC(F)(F)F)o1,24.7% (active)
4,CCN(CC)CCNS(=O)(=O)c1ccc(/C=C/C(=O)O)cc1,4.48% (inactive)
5,O=C(C1=C(O)C(=O)N(c2ncccn2)C1c1cccs1)c1ccco1 (stereo not drawn),-1.95% (inactive)
6,c1cncc(CNc2ccnc(-c3ccc4c(c3)OCO4)n2)c1,-4.36% (inactive)
7,CC(=O)N1CCc2cc(S(=O)(=O)NCCC(=O)N3CCCC3)ccc21,0.09% (inactive)
8,CC(=O)N(O)CCCCCNC(=O)CCC(=O)N(O)CCCCCNC(=O)CCC(=O)N(O)CCCCCNC(=O)CCC(=O)O,-4.14% (inactive)
9,Cc1ccc(C2=CCN(C)C(=O)N2c2ccc(Cl)cc2)cc1,1.54% (inactive)
10,NC(=O)NC(=O)CSc1nc2cc([N+](=O)[O-])ccc2n1-c1cccc(C(F)(F)F)c1,-3.17% (inactive)
11,O=C(Nc1ccccc1C(=O)N1CCCCC1)c1ccco1,-7.4% (inactive)
12,O=C(c1ccc(Cl)s1)N(Cc1nnc(-c2ccccc2Cl)o1)C1CC1,1.28% (inactive)
13,Cc1ccc(NC(=O)CSc2nn3c(=O)c(C)nnc3s2)cc1Cl,1.57% (inactive)
14,Cc1cc(NC(=O)CSCC(=O)NC(C)c2ccccc2)no1 (stereo not drawn),-1.57% (inactive)
15,Cc1cc(Cl)ccc1C(=O)C1CCCN(C(=O)c2nonc2C)C1 (stereo not drawn),-0.28% (inactive)
16,CCOC(=O)C(=O)N(Cc1ccccc1)c1ccccc1C(=O)Nc1cc(OC)ccc1OC,-1.5% (inactive)
17,COC(=O)C[n+]1cccc2ccccc21,38.1% (active)
18,CCN(CC)S(=O)(=O)c1cccc(NC(=O)c2ccc(S(=O)(=O)N3CCCC3)cc2)c1,2.8% (inactive)
19,CCOc1ccc(C(=O)CCC(=O)Nc2ccncc2)cc1,-2.2% (inactive)
20,O=C(OC12CCCN(C1)/C(=C/c1cccnc1)C2)C1CCCC1 (stereo not drawn),0.1% (inactive)
21,O=C(O)c1ccccc1CSc1nc2ccccc2s1,40.8% (active)
22,CC(=O)Nc1cc(-c2ccccc2N(C)C)cn2c(-c3ccc(F)c(Cl)c3)cnc12,49.4% (active)

row,Structure (SMILES),inhibition
1,Cc1cc2c(c(=O)n1Cc1ccco1)C(c1ccccc1)C(C#N)=C(N)O2 (stereo not drawn),36.6% (active)
2,Cc1ccc(-n2c(SCC(=O)Nc3ccc(S(=O)(=O)Nc4nccs4)cc3)nnc2-c2ccncc2)cc1,-1.23% (inactive)
3,Cc1cccc(Oc2c([N+](=O)[O-])c(=O)n(C)c3ccccc23)c1,30% (active)
4,O=C(c1ccc[nH]c1=S)N1CCN(S(=O)(=O)c2ccc(Br)cc2Cl)CC1,31.8% (active)
5,O=C(c1cccc(C(F)(F)F)c1)N1CC[C@H]2[C@H](CCCN2Cc2cc(F)cc(F)c2)C1,-3.31% (inactive)
6,CCOC(=O)C(C)n1nc(-c2ccccc2)c2ccccc2c1=O (stereo not drawn),-2.85% (inactive)
7,O=C(NC1CCC1)c1ccc(C#Cc2cccc(F)c2)c[n+]1[O-],-4.9% (inactive)
8,COC(=O)C(C(=O)OC)c1ccccc1NS(=O)(=O)c1cccc2ccccc12,-4.23% (inactive)
9,Cc1ccc(NC(=O)c2cc(C)nn2-c2ccccc2)c(C)c1,-2.87% (inactive)
10,O=C1Nc2ccccc2OC1CC(=O)N1CCCCCCC1 (stereo not drawn),1.11% (inactive)
11,CCOC(=O)c1ccc(N2C(=O)CC(N(C)Cc3ccccc3)C2=O)cc1 (stereo not drawn),1.83% (inactive)
12,O=C(CSc1cccc[n+]1[O-])NCCCc1ccccc1,-1.06% (inactive)
13,CN(C(N)=NC(=O)/C=C/c1ccccc1)C(C#Cc1ccccc1)Cc1ccccc1 (stereo not drawn),-2.71% (inactive)
14,COc1ccc(CN2C/C(=C/c3ccccc3)N3C(=O)C[C@@H](c4ccccc4)N=C23)c(OC)c1,0.52% (inactive)
15,COc1cccc(N2CCN(C3CC(=O)N(c4ccc(Cl)cc4)C3=O)CC2)c1 (stereo not drawn),17% (inactive)
16,CN(CC(=O)NC1CCCC1)S(=O)(=O)c1cnc[nH]1,-5.5% (inactive)
17,CC1(C(=O)NCc2ccc3c(c2)OCO3)CCN1CCc1ccccc1 (stereo not drawn),-4.72% (inactive)
18,O=C1CCC/C(=N\NC(=O)NC2CCCCC2)C1,0.8% (inactive)
19,COc1c(C(=O)N2CCCC2)ccc2ccccc12,1.75% (inactive)
20,Cc1cc(C)cc(C(=O)N2CCN=C2SCc2ccc([N+](=O)[O-])cc2)c1,-6.78% (inactive)
21,CC(=O)N1CC[n+]2c(-c3ccc([N+](=O)[O-])cc3)csc21,52.3% (active)
22,Cc1ccccc1S(=O)(=O)NC(=O)C1(C)CCN1C(=O)C1(c2ccccc2)CCCC1 (stereo not drawn),0.03% (inactive)

row,Structure (SMILES),inhibition
1,Cc1ccc(-n2c(COc3ccccc3)nnc2SCC(=O)Nc2ccc3c(c2)OCCO3)cc1,1.77% (inactive)
2,COc1ccc(N(CC(=O)N2CCOCC2)S(=O)(=O)c2ccccc2)cc1Cl,3.25% (inactive)
3,Cc1cc(C(=O)OCC(=O)c2c(N)n(C)c(=O)n(C)c2=O)c(C)o1,-0.81% (inactive)
4,Cc1ccc(CNC(=O)CCS(=O)(=O)c2ccc3c(c2)CC(C)N3C(=O)C2CC2)o1 (stereo not drawn),35.6% (active)
5,O=C(NC(Cc1ccccc1)C(=O)O)/C(=C\c1ccccc1)NC(=O)c1ccco1 (stereo not drawn),-0.14% (inactive)
6,COc1cc(C(=O)Nc2cc(C(F)(F)F)ccc2N2CCOCC2)ccc1O,-2.71% (inactive)
7,CCOC(=O)C1=C(C)NC2=C(C(=O)CC(C)(C)C2)C1c1ccc2c(c1)OCO2 (stereo not drawn),-1.8% (inactive)
8,Cc1nnc(SCC2=C(C(=O)O)N3C(=O)C(NC(=O)Cn4nc(C)c(Cl)c4C)C3SC2)s1 (stereo not drawn),34.1% (active)
9,C=CCN1C(C(=O)OC)CN(Cc2cn(Cc3ccccc3)nn2)CCS1(=O)=O (stereo not drawn),-1.05% (inactive)
10,COC(=O)c1ccc(CNC(=O)Cn2cc(C)c(=O)[nH]c2=O)cc1,3.88% (inactive)
11,CC1CCC(NS(=O)(=O)c2ccc3c(c2)CC(=O)N3)CC1 (stereo not drawn),2.71% (inactive)
12,CC[C@@H](CCC(=O)N(c1ccccc1)c1ccccc1)C1CC1,-2.74% (inactive)
13,COc1ccc(-n2c(SCC(=O)Nc3ccc4c(c3)OCCO4)nnc2-c2ccc(Cl)cc2)cc1,-2.7% (inactive)
14,CC(CCN1CCC(C(O)(c2ccccc2)c2ccccc2)CC1)Oc1ccc([N+](=O)[O-])cc1Cl (stereo not drawn),-5.87% (inactive)
15,Cc1ccc(N/N=C2\COC(C)(C)CC2=O)cc1,-2.4% (inactive)
16,Cc1nc(SCC(=O)NC2CCCC2)[nH]c(=O)c1C,1.36% (inactive)
17,COc1cc(C(=S)NCc2ccccc2)cc(Br)c1O,27.5% (active)
18,Cc1ccccc1CN1CCCCC(NC(=O)c2cccc(C#N)c2)C1=O (stereo not drawn),1.34% (inactive)
19,COc1cccc(N2CCN(CC(=O)N(C)Cc3ccc(F)cc3)CC2)c1,0.17% (inactive)
20,CN(C)S(=O)(=O)c1ccc(N/C=C(\[N+](=O)[O-])S(=O)(=O)c2ccccc2)cc1,1.43% (inactive)
21,C=C1c2c(Cl)ccc(O)c2C(O)=C2C(=O)[C@]3(O)C(O)=C(C(N)=O)C(=O)[C@@H](N(C)C)[C@@H]3[C@@H](O)C12 (stereo partly drawn),44.5% (active)
22,NC(=O)C[C@@H]1NC(=O)CNC(=O)c2cc([N+](=O)[O-])cc(I)c2NCCC(C(N)=O)NC1=O (stereo partly drawn),-3.5% (inactive)

row,Structure (SMILES),inhibition
1,Cc1ccccc1-c1nc(CS(=O)(=O)CC(=O)NC(C)c2ccccc2)c(C)o1 (stereo not drawn),-4.8% (inactive)
2,Clc1ccccc1CSc1nnc(-c2ccco2)c(-c2ccco2)n1,45.8% (active)
3,Cc1cccc(NC(=O)CSc2nc3c(c(=O)[nH]2)CCCC3)c1C,-0.58% (inactive)
4,Cc1noc(C)c1C(=O)OC(C)C(=O)Nc1ccc2c(c1)OCO2 (stereo not drawn),-4.06% (inactive)
5,CCOc1ccc(NC(=O)CCCCCN2C(=O)[C@@H]3Cc4ccccc4CN3C2=O)cc1,0.46% (inactive)
6,Cc1ccc(-n2c(SCC(=O)Nc3cccc4ccccc34)nnc2-c2ccco2)cc1,1.53% (inactive)
7,O=C(C[C@H]1C[C@H](C(=O)N2CCOCC2)[C@@]2(CCC3CCCC3)c3[nH]c4ccc(Cl)cc4c3CCN2C1=O)NCc1ccco1,-5.92% (inactive)
8,C/C(CC(=O)N1CCN(C=O)CC1)=N\NC(=O)c1ccc(Br)cc1,2.11% (inactive)
9,O=C(Nc1ccccc1)N1CCN(Cc2nc3ccccc3c(=O)[nH]2)CC1,2.82% (inactive)
10,O=C(Nc1ccc(F)c([N+](=O)[O-])c1)C1CCCO1 (stereo not drawn),-0.52% (inactive)
11,CCCNC(=O)NCc1ccc(N2CCCC2=O)cc1,0.33% (inactive)
12,Cc1ccc(SC(CC(=O)c2ccc(C(C)(C)C)cc2)C(=O)O)cc1 (stereo not drawn),75.6% (active)
13,O=C(NCc1ccc(Cl)cc1)C1CCCN(c2nc3ccccc3o2)C1 (stereo not drawn),4.6% (inactive)
14,COc1ccccc1OCCC(=O)OCC(=O)NCc1ccccc1,0.43% (inactive)
15,CN(CCO)c1ccc(/C=N/Nc2nncc3ccccc23)cc1,-2.83% (inactive)
16,CCO/C([O-])=N/c1c[n+](N2CCOCC2)no1,-1.72% (inactive) and 4.84% (inactive)
17,c1ccc(CN2CCC(N=C3NN=C(c4ccc5c(c4)OCCO5)CS3)CC2)cc1,27.6% (active)
18,CCC(C)(C)NC(=O)C(c1cccc(OC)c1OC)N(CC(C)C)C(=O)CCC(=O)Nc1cc(C)on1 (stereo not drawn),-2.2% (inactive)
19,COc1ccc(Cl)cc1C=CC=Nc1ccc(S(N)(=O)=O)cc1,-7.11% (inactive)
20,Nn1c(SCC(=O)N2c3ccccc3Sc3ccccc32)nnc1-c1n[nH]c2c1CCC2,5.44% (inactive)
21,COc1ccc(C(=O)COC(=O)COc2ccc(C)c(C)c2)cc1,29.1% (active)
22,O=C(Nc1ccccc1)c1nnsc1S(=O)(=O)c1ccc(Cl)cc1,89.9% (active)
